In PubChem BioAssay AID1159580 (chemical genetic matrix, 2015):
Screen size: about 5,500 compounds; about 2,000 (36%) were called active. About 18% were inconclusive and are not listed. No stated cut-off is given here; in the data, active means normalized growth mostly below about 0.91 (no sharp cut-off); inconclusive means no clear call, values can overlap the other calls; inactive means mostly above about 0.92. The list shows a part of the results.

Experiment: chemical genetic growth profiling, strain panel (AID 1159580);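 further: tested at 20 µM; growth read once vehicle control cultures reached saturation at 30 °C; 1 = growth at the plate median or of vehicle wells; lower values mean less growth of the strain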
Conditions: S. cerevisiae deletion strains, growth OD

Measured: normalized growth

O=C(O)[C@H]1/C(=C/CO)O[C@@H]2CC(=O)N21
inactive: locus YAL021C, strain ccr4, active compounds read low 0.992 | locus YAL026C, strain drs2, active compounds read low 0.991 | locus YAL030W, strain snc1, active compounds read low 0.992 | locus YBL061C, strain skt5, active compounds read low 0.955 | locus YBR009C, strain hhf1, active compounds read low 1.01 | locus YBR023C, strain chs3, active compounds read low 0.978 | locus YBR171W, strain sec66, active compounds read low 0.983 | locus YBR231C, strain swc5, active compounds read low 1.02 | locus YBR279W, strain paf1, active compounds read low 0.976 | locus YCL011C, strain gbp2, active compounds read low 1.02 | locus YCL016C, strain dcc1, active compounds read low 0.972 | locus YCL069W, strain vba3, active compounds read low 0.986 | locus YCR088W, strain abp1, active compounds read low 0.986 | locus YDL005C, strain med2, active compounds read low 0.971 | locus YDL040C, strain nat1, active compounds read low 0.982 | locus YDR001C, strain nth1, active compounds read low 0.981 | locus YDR069C, strain doa4, active compounds read low 1.01 | locus YDR137W, strain rgp1, active compounds read low 0.982 | locus YDR159W, strain sac3, active compounds read low 0.97 | locus YDR195W, strain ref2 0.96 | locus YDR297W, strain sur2, active compounds read low 1 | locus YDR334W, strain swr1, active compounds read low 0.988 | locus YDR335W, strain msn5, active compounds read low 0.976 | locus YDR392W, strain spt3, active compounds read low 0.883 | locus YEL003W, strain gim4, active compounds read low 1 | locus YEL037C, strain rad23, active compounds read low 0.985 | locus YEL061C, strain CIN8 (second series), active compounds read low 0.986 | locus YER015W, strain faa2, active compounds read low 0.996 | locus YER016W, strain bim1, active compounds read low 0.957 | locus YER111C, strain swi4, active compounds read low 0.973 | locus YER155C, strain BEM2 (second series), active compounds read low 0.999 | locus YFR010W, strain ubp6, active compounds read low 1.02 | locus YGL167C, strain pmr1, active compounds read low 0.986 | locus YGL173C, strain kem1, active compounds read low 0.997 | locus YGL227W, strain vid30, active compounds read low 0.971 | locus YGL240W, strain doc1, active compounds read low 1.01 | locus YGL253W, strain hxk2, active compounds read low 0.959 | locus YHR013C, strain ard1, active compounds read low 0.957 | locus YHR027C, strain rpn1, active compounds read low 0.992 | locus YHR030C, strain SLT2, active compounds read low 0.964 | locus YHR079C, strain IRE1, active compounds read low 0.959 | locus YHR142W, strain chs7, active compounds read low 0.959 | locus YJL092W, strain hpr5, active compounds read low 0.999 | locus YJL095W, strain BCK1 (second series), active compounds read low 1 | locus YJL095W, strain BCK1, active compounds read low 0.991 | locus YJL115W, strain asf1, active compounds read low 0.983 | locus YJL129C, strain trk1, active compounds read low 0.941 | locus YJL154C, strain vps35, active compounds read low 0.982 | locus YJL164C, strain tpk1, active compounds read low 0.993 | locus YJL166W, strain qcr8, active compounds read low 1.03 | locus YJL187C, strain SWE1, active compounds read low 0.995 | locus YJR066W, strain TOR1, active compounds read low 0.936 | locus YKL160W, strain elf1, active compounds read low 0.955 | locus YKR026C, strain gcn3, active compounds read low 0.99 | locus YKR091W, strain srl3, active compounds read low 0.986 | locus YLL001W, strain dnm1, active compounds read low 0.984 | locus YLL026W, active compounds read low 0.987 | locus YLL041C, strain sdh2, active compounds read low 1.02 | locus YLR027C, strain aat2, active compounds read low 1 | locus YLR113W, strain HOG1, active compounds read low 0.974 | locus YLR221C, strain rsa3, active compounds read low 1.01 | locus YLR258W, strain gsy2, active compounds read low 1 | locus YLR262C, strain YPT6 (second series), active compounds read low 1.02 | locus YLR320W, strain mms22, active compounds read low 1.01 | locus YLR342W, strain FKS1, active compounds read low 0.965 | locus YLR357W, strain rsc2, active compounds read low 0.931 | locus YLR370C, strain arc18, active compounds read low 0.972 | locus YLR384C, strain iki3, active compounds read low 0.98 | locus YML120C, strain ndi1, active compounds read low 0.997 | locus YMR058W, strain fet3, active compounds read low 0.993 | locus YMR125W, strain sto1, active compounds read low 0.954 | locus YMR129W, active compounds read low 0.981 | locus YMR205C, strain PFK2, active compounds read low 0.99 | locus YMR231W, strain pep5, active compounds read low 0.983 | locus YNL071W, strain lat1, active compounds read low 0.996 | locus YNL183C, strain NPR1, active compounds read low 0.952 | locus YNL209W, strain ssb2, active compounds read low 0.98 | locus YNL248C, strain rpa49, active compounds read low 0.935 | locus YNL322C, strain KRE1 (second series), active compounds read low 0.973 | locus YNR049C, strain mso1, active compounds read low 0.972 | locus YOR001W, strain rrp6, active compounds read low 1.03 | locus YOR070C, strain gyp1, active compounds read low 0.994 | locus YOR080W, strain dia2, active compounds read low 0.988 | locus YOR083W, strain WHI5, active compounds read low 0.909 | locus YOR106W, strain vam3, active compounds read low 0.952 | locus YOR231W, strain MKK1, active compounds read low 0.987 | locus YOR265W, strain rbl2, active compounds read low 0.993 | locus YOR270C, strain vph1, active compounds read low 1 | locus YOR290C, strain snf2, active compounds read low 0.986 | locus YPL051W, strain arl3, active compounds read low 0.979 | locus YPL078C, strain atp4, active compounds read low 0.967 | locus YPL106C, strain sse1, active compounds read low 0.979 | locus YPL240C, strain hsp82, active compounds read low 1.01 | locus YPL256C, strain CLN2, active compounds read low 0.959
